High-throughput results: PubChem BioAssay, several laboratories
This is a sample that favours compounds with a hit; in the whole collection about 2.3% have one here.
TWEAK-Fn14 inh: blocks TWEAK-Fn14 interaction in a reporter cell assay | TWEAK-stimulated Fn14 reporter cells, luciferase luminescence, 8 h | inhibition, % at 10 µM | hit rate 2% among 360,000 | AID 1159606; in the data active = inhibition above about 50%
KKLEB tox: CF airway cell cytotoxicity counter-screen | KKLEB CF airway cells viability, ATPlite luminescence, overnight; active compounds read low; cells stimulated with P. aeruginosa culture filtrate | activity change (cytotoxicity), % at 5 µM | AID 602141 | hit rate 0.36% among 360,000;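 active = corrected activity change at or below -50% at 5 µM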
LGR2 inh: Drosophila LGR2 receptor signaling inhibition | HEK293 LGR2, CRE-luciferase, bursicon-stimulated, 4 h | inhibition, % at 9.99 µM | hit rate 0.35% among 380,000 | AID 720647;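 active = drop in luminescence signal, shown as inhibition above about 50% in the replicate tests, limit read from the data, passing the limit was not always enough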;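 note: agonist challenge used bursicon conditioned medium at about half maximal strength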
CF NFkB block: blocks PAF-induced NF-kB reporter in cystic fibrosis cells | KKLEB NF-kB-GFP reporter, GFP fluorescence overnight | inhibition, % at 5 µM | hit rate 0.86% among 360,000 | AID 588850;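 active = at least 50% inhibition at 5 µM, scaled per plate between neutral and stimulator controls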;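 note: PAF is a Pseudomonas aeruginosa culture filtrate used as stimulus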
hiPSC survival: hiPSC single-cell survival enhancement; ATPlite luminescence; 100% = ROCK inhibitor wells, 0% = DMSO; survival enhancement, % at 20 µM; hit rate 0.044% among 360,000; in the data active = survival enhancement above about 18%;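 note: cells exposed to compounds for 16 hours before the ATP read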
HIF-2a block: inhibitors of HIF-2a. AID 624352. hit rate 0.72% among 360,000. inhibition, % at 18.8 µM. 786-0 RCC cells HIF-2a reporter, luciferase luminescence, overnight;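 active = inhibition of the luminescence signal of 40% or more relative to plate controls, in a single-dose primary screen at 18.75 µM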
CF NFkB conf: CF NF-kB inhibition confirmation, single concentration | AID 602472 | hit rate 64% among 1,300 | KKLEB CF airway cells, PAF-induced NF-kB-GFP fluorescence, overnight | inhibition, % at 5 µM | shares compounds with CF NFkB block; in the data active = inhibition above about 40%;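 note: stimulus PAF is a Pseudomonas aeruginosa filtrate and not platelet activating factor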
Large screens that a line does not name were inactive (follow-up assays come after a bar, where shown).

COc1ccc2c3c([nH]c2c1)[C@@H](CO)NCC31CN(C(=O)C2CCCC2)C1	none (no result: TWEAK-Fn14 inh, KKLEB tox, CF NFkB block, hiPSC survival, HIF-2a block)
C[C@H](NC(=O)C[C@H]1C[C@@H]2c3cc(NC(=O)CN(C)C)ccc3O[C@@H]2[C@H](CO)O1)c1ccccc1	none (no result: TWEAK-Fn14 inh, KKLEB tox, CF NFkB block, hiPSC survival, HIF-2a block)
COc1cccc(NC(=O)Nc2ccc3nsnc3c2)c1	none
Cc1[nH]nc2ncc(C(=O)c3ccccc3O)cc12	TWEAK-Fn14 inh 59, CF NFkB block 86 (no result: LGR2 inh) | CF NFkB conf 94
Cn1c(N2CCN(C(c3ccccc3)c3ccccc3)CC2)nc2c1c(=O)[nH]c(=O)n2C	CF NFkB block 69 | CF NFkB conf 84
C=C1C(=O)[C@]23C[C@H]1CC[C@H]2[C@]1(C)[C@@H](OC(C)=O)CC[C@@](C)(C(=O)O)[C@H]1C[C@@H]3O	TWEAK-Fn14 inh 79, CF NFkB block 92 | CF NFkB conf 93
COc1cccc(CN(C)C(=O)C(CCSC)NS(=O)(=O)c2ccc3c(c2)OCCO3)c1OC (stereo not drawn)	CF NFkB block 74 | CF NFkB conf 79
Cc1ccccc1S(=O)(=O)Cc1ccc(C(=O)N2CCN(c3cccc(C)c3C)CC2)o1	CF NFkB block 68 (no result: LGR2 inh) | CF NFkB conf 63
C[C@@H]1CCCCO[C@H](CN(C)C(=O)Nc2ccc(F)cc2)[C@H](C)CN([C@H](C)CO)C(=O)c2cc(NS(=O)(=O)c3ccccc3)ccc2O1	none (no result: TWEAK-Fn14 inh, KKLEB tox, CF NFkB block, hiPSC survival, HIF-2a block)
COC(=O)CSc1nnc([C@H](Cc2ccccc2)NC(=O)OC(C)(C)C)o1	none (no result: LGR2 inh)
CCN(c1ccccc1)c1nc(C#N)nc(N(CC)c2ccccc2)n1	CF NFkB block 52 | CF NFkB conf inactive
COc1cc(NC(=O)CN2C(=O)c3ccccc3S2(=O)=O)cc(OC)c1	none
C[C@H](CO)N1C[C@H](C)[C@@H](CN(C)C(=O)NC2CCCCC2)Oc2ccc(NC(=O)Nc3ccc(F)cc3)cc2C1=O	none (no result: TWEAK-Fn14 inh, KKLEB tox, CF NFkB block, hiPSC survival, HIF-2a block)
CCCOc1cccc(C2C(C(=O)c3cc4ccccc4o3)=C(O)C(=O)N2c2cc(C)on2)c1 (stereo not drawn)	CF NFkB block 66 | CF NFkB conf inactive
Cc1ccc2sc(NC(=O)CSc3nc(C)cc(C)c3C#N)nc2c1	none (no result: LGR2 inh)
CC(=O)Nc1ccc(-c2ccnc3c2CC(C(=O)NCc2ccccc2)O3)cc1 (stereo not drawn)	CF NFkB block 56 | CF NFkB conf 49
C[C@H](CO)N1C[C@H](C)[C@H](CN(C)S(=O)(=O)c2cccs2)Oc2ccc(NC(=O)NC3CCCCC3)cc2C1=O	none (no result: TWEAK-Fn14 inh, KKLEB tox, CF NFkB block, hiPSC survival, HIF-2a block)
Cn1c2ccccc2c2ccc3c(c21)C(=O)C=CC3=O	none
O=C(CSc1nc2ccccc2o1)Nc1nc2ccccc2s1	none (no result: LGR2 inh)
C[C@@H](NC(=O)C[C@@H]1C[C@@H]2c3cc(NC(=O)CC4CC4)ccc3O[C@@H]2[C@H](CO)O1)c1ccccc1	none (no result: TWEAK-Fn14 inh, KKLEB tox, CF NFkB block, hiPSC survival, HIF-2a block)
COc1ccc(NC(=O)Nc2ccc3c(c2)C(=O)N([C@H](C)CO)C[C@H](C)[C@@H](CN(C)S(=O)(=O)c2ccc(F)cc2)OCCCC[C@H](C)O3)cc1	none (no result: TWEAK-Fn14 inh, KKLEB tox, CF NFkB block, hiPSC survival, HIF-2a block)
COc1ccc(NC(=O)Cn2nnc(C(=O)Nc3ccc(F)c(Cl)c3)c2N)cc1	CF NFkB block 61 | CF NFkB conf inactive
Nc1nc(N)nc(-c2cc([N+](=O)[O-])ccc2O)n1	CF NFkB block 61 | CF NFkB conf 73
Cc1nc2c(O)c3c(c(O)c2nc1C)C1C=CC3CC1	CF NFkB block 83 | CF NFkB conf 85
Cc1cccc(N=c2oc3cc(O)ccc3cc2C(N)=O)c1	CF NFkB block 68 (no result: LGR2 inh) | CF NFkB conf 72
CCCOc1c(Br)cc(C(=O)OCc2cc(=O)n3ccsc3n2)cc1OC	CF NFkB block 58 | CF NFkB conf inactive
CC(C)CC#Cc1ccc2c(c1)O[C@@H](CN(C)C(=O)C1CCCCC1)[C@H](C)CN([C@H](C)CO)S2(=O)=O	none (no result: TWEAK-Fn14 inh, KKLEB tox, CF NFkB block, hiPSC survival, HIF-2a block)
Cn1c(Oc2ccc(Cl)cc2)c(C=O)c2ccccc21	TWEAK-Fn14 inh 64, CF NFkB block 51 (no result: LGR2 inh) | CF NFkB conf 70
COc1ccc(N2CC(C(=O)Nc3ccc4c(c3)OCCO4)CC2=O)cc1 (stereo not drawn)	none
C=C1C(=O)[C@]23C[C@H]1CC[C@H]2[C@]1(C)[C@@H](O)CC[C@@](C)(C(=O)O)[C@H]1C[C@@H]3O	CF NFkB block 84 | CF NFkB conf 83
O=C1N(c2ccccc2C(F)(F)F)O[C@@]1(c1ccccc1)C1CCCCC1	CF NFkB block 65 (no result: LGR2 inh) | CF NFkB conf 60
CS(=O)(=O)n1nc(OC(=O)c2cccc3ccccc23)cc1N	TWEAK-Fn14 inh 56, CF NFkB block 66 (no result: LGR2 inh) | CF NFkB conf inactive
O=C(C[C@@H]1C[C@H]2c3cc(NC(=O)Cc4ccncc4)ccc3O[C@H]2[C@@H](CO)O1)NCC1CC1	none (no result: TWEAK-Fn14 inh, KKLEB tox, CF NFkB block, hiPSC survival, HIF-2a block)
COC(=O)c1ccc(O)cc1	none
COC(=O)N1C(=O)[C@@](c2ccccc2)(C2CCCCC2)N1C(=O)OC	TWEAK-Fn14 inh 73, CF NFkB block 66 | CF NFkB conf 49
Cn1cc([N+](=O)[O-])c(C(=O)Nc2ccc(C3CCCCC3)cc2)n1	CF NFkB block 52 | CF NFkB conf inactive
CN(C)CCCn1c(N)c(S(=O)(=O)c2ccccc2)c2nc3ccccc3nc21	none
CN(Cc1ccc(Cl)cc1Cl)C(=O)c1cccc(S(=O)(=O)N2CCN(c3ccccc3)CC2)c1	none
COc1ccc2c(c1)c1ncn(CCN3CCCC3)c(=O)c1n2C	none (no result: LGR2 inh)
COc1ccc2[nH]c3c(c2c1)CCNC3=O	TWEAK-Fn14 inh 61, CF NFkB block 52 | CF NFkB conf 83
O=C(Nc1nnc(C(F)(F)F)s1)c1ccc(Br)s1	CF NFkB block 54 | CF NFkB conf 83
O=C1[C@H](Cc2ccccc2)NCCCC[C@H](c2ccc(Cl)cc2)N1Cc1ccccc1	CF NFkB block 59 | CF NFkB conf inactive
COc1ccc2cc(C(N)=O)c(=Nc3ccc(C)cc3)oc2c1	TWEAK-Fn14 inh 67, CF NFkB block 63 | CF NFkB conf 96
Cc1ccc(S(=O)(=O)Nc2ccc3cc([N+](=O)[O-])ccc3c2[N+](=O)[O-])cc1	CF NFkB block 50 | CF NFkB conf 75
Nc1ncnc(NC2CCS(=O)(=O)C2)c1[N+](=O)[O-] (stereo not drawn)	CF NFkB block 52 | CF NFkB conf inactive
CCNC(=O)[C@H]1[C@H](CO)[C@H]2Cn3c(ccc(-c4cccc(F)c4)c3=O)[C@H]2N1Cc1nccs1	none (no result: TWEAK-Fn14 inh, KKLEB tox, CF NFkB block, hiPSC survival, HIF-2a block)
CC(=O)Nc1ccc(-c2ccnc3c2CC(C(=O)NCCc2ccccc2)O3)cc1 (stereo not drawn)	none
COc1ccc(/C=C2\SC(=O)N(CCC(=O)Nc3ccccc3)C2=O)cc1OC	none
CC(=O)Nc1cccc(-c2csc(N)n2)c1	none
Cc1ccc(S(=O)(=O)N(C)C[C@H]2Oc3c(NC(=O)c4cnccn4)cccc3C(=O)N([C@H](C)CO)C[C@H]2C)cc1	none (no result: TWEAK-Fn14 inh, KKLEB tox, CF NFkB block, hiPSC survival, HIF-2a block)
COc1ccccc1NS(=O)(=O)c1cccc(-n2c(O)c(C=Nc3ccccc3C(=O)O)c3ccccc3c2=O)c1	CF NFkB block 86 | CF NFkB conf 93
